Measurements from PubChem BioAssay AID1626 (SRMLSC, 2009).
Where “and” joins values, the source holds several entries; their conditions need not be identical. Equal values may be shown once. The campaign covered roughly 220,000 compounds. About 2,000 (0.91%) were called active. Roughly 2% stayed inconclusive and do not appear here. Cut-off read from the data, not from the text of the source: inconclusive = inhibition above about 80% without an active follow-up result; inactive = below that; test concentration not stated here. Not all results are given here. Potency and affinity values are given separately.

Assay: M. tuberculosis H37Rv growth inhibitors, H37Rv strain (AID 1626);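 note: bacteria incubated seven days before Alamar blue readout; 0% = bacteria only wells and 100% = bacteria with antibiotic wells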
Conditions: stronger effect = higher value, concentration not given here
With `Cc1ccccc1CSCCNC(=O)CCSc1ccccc1` the inhibition was -2.07% (inactive). With `CCOC(=O)c1ccc(NC(=O)CSc2nnc(COc3ccccc3OC)n2CC)cc1` the inhibition was 6.35% (inactive). For `CCc1cccc(CC)c1NC(=O)c1ccccc1CCc1ccccc1`, the inhibition was 2.03% (inactive). With `COC(c1ccccc1)c1nnc(CCC(=O)N(C)CCc2ccccc2)o1` (configuration not stated) the inhibition was -1.5% (inactive). For `O=C(CCn1cnc2ccccc2c1=O)Nc1nc(-c2ccc(Br)cc2)cs1`, the inhibition was -1.09% (inactive). In the case of `COc1ccc(/C=C2/N=C(SCC(=O)Nc3cc(C)on3)N(c3ccccc3)C2=O)cc1`, the inhibition is reported as 2.4% (inactive). With `C=CCn1c(CNC(=O)c2ccccc2C)nnc1SCC(=O)NC1CCCC1` the inhibition was -7.41% (inactive). For `CN1CCN(C2=Cc3ccccc3Sc3cc(F)ccc32)CC1`, the inhibition was 2.61% (inactive). For `CN1CCN(C2=Cc3ccccc3Sc3cc(F)c(F)cc32)CC1`, the inhibition was 11.1% (inactive). With `CN1CCN(c2ccc(F)cc2N)CC1` the inhibition was 0.4% (inactive). With `CN1CCN(CCCN2c3ccccc3Sc3ccc(Cl)cc32)CC1` the inhibition was -5.97% (inactive) and 68.2% (inactive) and 79.9% (inactive). In the case of `CCc1ccc(CCC(=O)Nc2nnc(CC)s2)o1`, the inhibition is reported as 7.07% (inactive). For `COc1ccc(CNc2nc3nc(C)c(Cl)c(C)n3n2)cc1`, the inhibition was -2.45% (inactive). For `O=S(=O)(c1ccc2c(c1)OCCCO2)N1CCNCC1`, the inhibition was -0.23% (inactive). For `O=C(c1ccc2c(c1)OCCO2)N1CCCC(CNS(=O)(=O)c2cccs2)C1` (configuration not stated), the inhibition was 4.35% (inactive). In the case of `Cc1[nH]c2ccccc2c1SCCNC(=O)c1ccc(Br)o1`, the inhibition is reported as -0.07% (inactive). In the case of `CCC(=O)Nc1cccc(NC(=O)c2ccc(C)c([N+](=O)[O-])c2)c1`, the inhibition is reported as 15.4% (inactive). In the case of `CN(C)CCNC(=O)c1cc2ccccc2oc1=O`, the inhibition is reported as 2.99% (inactive). For `CC(=O)OCCNC(=O)c1cc2ccccc2oc1=O`, the inhibition was -6.56% (inactive). For `CCC1(CC)C(=O)N(C)C(=O)NC1=Nc1ccc(OC)cc1`, the inhibition was -7.12% (inactive). With `O=S(=O)(Nc1nccs1)c1ccc(F)cc1` the inhibition was -3.51% (inactive). In the case of `NS(=O)(=O)c1ccc(N=C2C(=O)Nc3ccccc32)cc1`, the inhibition is reported as -2.66% (inactive). In the case of `O=[N+]([O-])c1ccccc1S(=O)(=O)NCc1ccco1`, the inhibition is reported as 9.2% (inactive). For `Cc1ccc2cc(CN(CC3CCCO3)C(=S)NCc3ccco3)c(=O)[nH]c2c1` (configuration not stated), the inhibition was 1.74% (inactive). For `CC1=CC(=O)N(c2cccc(C(F)(F)F)c2)C1c1ccc(Cl)cc1` (configuration not stated), the inhibition was 5.08% (inactive). For `Cc1nc([N+](=O)[O-])c(Br)n1CC(=O)c1ccc(Br)cc1`, the inhibition was 18.9% (inactive). For `Cc1nc([N+](=O)[O-])c(Br)n1CC(=O)c1ccccc1`, the inhibition was 37% (inactive). In the case of `Cc1nc([N+](=O)[O-])c(Br)n1Cc1ccccc1`, the inhibition is reported as 28.8% (inactive). With `Cc1nc([N+](=O)[O-])c(Br)n1CC(=O)c1ccc(F)cc1` the inhibition was 52.5% (inactive). For `CCN(c1ccccc1)S(=O)(=O)c1ccc(Cl)c(NC(=O)CSc2nncs2)c1`, the inhibition was 6.07% (inactive). In the case of `CCCCCCCCc1nc(SCC(C)=O)n[nH]1`, the inhibition is reported as 8.52% (inactive). For `O=C(CS(=O)(=O)c1cccc(Cl)c1)Nc1ccccc1Cl`, the inhibition was -9.41% (inactive). With `CC(C)(C)c1cnnn1-c1ccc(/C=N/Nc2ccc([N+](=O)[O-])cc2)cc1` the inhibition was -0.06% (inactive). In the case of `O=C(NCCN1CCN(c2ccccc2)CC1)c1cccn2c(=O)c3cc(Cl)ccc3nc12`, the inhibition is reported as 8.3% (inactive). With `O=[N+]([O-])c1ccc(O)c(N=Cc2sc3ccccc3c2O)c1` the inhibition was 5.55% (inactive). In the case of `Cc1ccc(O)c(N=Cc2sc3ccccc3c2Cl)c1`, the inhibition is reported as 11.1% (inactive). With `CCCc1ccc(NS(=O)(=O)c2c(C)oc(C)c2C(=O)OC)cc1` the inhibition was 3.72% (inactive). For `CN1CCN(C(=S)c2cn(Cc3cccc(F)c3)c3ccccc23)CC1`, the inhibition was 2.92% (inactive). In the case of `COc1ccc(C)cc1S(=O)(=O)N1CCN(c2cccc(C(F)(F)F)c2)CC1`, the inhibition is reported as -1.59% (inactive). With `CC1/C(=N/O)CC(c2ccccc2)N(C)C1c1ccccc1` (configuration not stated) the inhibition was -3.61% (inactive). With `CCC1C(c2ccccc2)N(C)C(c2ccccc2)CC1(O)c1ccccc1` (configuration not stated) the inhibition was 51.8% (inactive). In the case of `O=C(Nc1ccc(O)cc1C(=O)O)c1cccc(Br)c1`, the inhibition is reported as 0.45% (inactive). For `COc1cnc(-c2ccccn2)nc1Oc1ccc(Cl)cc1`, the inhibition was 71.9% (inactive). In the case of `Fc1ccc(Oc2ncccn2)c(F)c1`, the inhibition is reported as 0.19% (inactive). For `COc1cnc(-c2ccccn2)nc1Oc1ccccc1Cl`, the inhibition was -2.44% (inactive). In the case of `Nc1cccnc1Oc1ccc(F)cc1F`, the inhibition is reported as -4.1% (inactive). In the case of `C#CCOCCOCCOCCNc1nc(N2CCN(C(=O)[C@H](CCC(=O)O)n3cc(C(N)[C@H](C)CC)nn3)CC2)nc(N2CCN(C(=O)[C@H](Cc3ccc(O)cc3)n3cc(C(N)[C@H](C)CC)nn3)CC2)n1` (some centres not stated), the inhibition is reported as 0.56% (inactive). With `Cc1cccc(NC2=C/C(=N/S(=O)(=O)c3cccs3)c3ccccc3C2=O)c1` the inhibition was 1.87% (inactive). For `Cc1ccccc1NC1=C/C(=N\S(=O)(=O)c2cccs2)c2ccccc2C1=O`, the inhibition was 61.1% (inactive). For `O=C1C(Nc2ccccc2)=C/C(=N/S(=O)(=O)c2cccs2)c2ccccc21`, the inhibition was 76.6% (inactive). For `Cc1ccc(NC2=C/C(=N/S(=O)(=O)c3cccs3)c3ccccc3C2=O)cc1C`, the inhibition was 0.28% (inactive). With `CC(=O)Nc1ccc(S(=O)(=O)NC(C)C(=O)NCCc2ccc(F)cc2)cc1` (configuration not stated) the inhibition was 1.81% (inactive). With `O=C(COCC(=O)NCc1ccccc1)NCc1ccccc1` the inhibition was -4.59% (inactive). With `CCN(CC)S(=O)(=O)c1cc(F)ccc1OC` the inhibition was -2.44% (inactive). With `CCn1nnc2c(=O)oc3ccccc3c21` the inhibition was 13.4% (inactive). In the case of `CC(C)n1nnc2c(=O)oc3ccccc3c21`, the inhibition is reported as 11.1% (inactive). For `COc1cc2c(cc1OC)C(c1cc([N+](=O)[O-])ccc1O)NCC2` (configuration not stated), the inhibition was -9.49% (inactive). With `CC(=O)c1cccc(NC(=O)N2CCc3ccccc3C2)c1` the inhibition was -10.8% (inactive). For `COCCOC(=O)C1=C(N)OC2=C(C(=O)CC(C)(C)C2)C1c1ccncc1` (configuration not stated), the inhibition was -0.69% (inactive). With `Cc1ccc(N2C(=O)NC(=O)/C(=C/c3ccc(OC(=O)c4cccs4)cc3)C2=O)cc1` the inhibition was 4.29% (inactive). For `O=C1NN(c2ccc(Cl)c(Cl)c2)C(=O)/C1=C/c1cccc(OC(=O)c2cccs2)c1`, the inhibition was 34.2% (inactive). For `COc1c(Cl)cc(Cl)cc1C(=O)Nc1ccccc1N1CCN(C(C)=O)CC1`, the inhibition was 1.59% (inactive). With `CCOC(=O)c1[nH]cnc1C(=O)Nc1ccccc1OC` the inhibition was -3.28% (inactive). For `O=C(Cn1nnc(-c2ccc(Cl)cc2)n1)NCC1CCCCC1`, the inhibition was 3.64% (inactive). For `CCC1CCCCN1CC(=O)Nc1cc(OC)c(OC)cc1C#N` (configuration not stated), the inhibition was -5.44% (inactive). With `O=C(CC1SCCNC1=O)Nc1cccc([N+](=O)[O-])c1` (configuration not stated) the inhibition was -1.32% (inactive). With `Oc1ccc(Cl)cc1C=Nc1ccc(Br)cc1` the inhibition was -2.18% (inactive). For `Oc1ccc(Br)cc1C=Nc1ccc(Cl)cc1`, the inhibition was 3.2% (inactive). With `COCC(C)NC(=O)c1oc2c(c1C)C1(CCC2)SCCS1` (configuration not stated) the inhibition was 5.96% (inactive). In the case of `COc1ccc(C2(O)CC3CCC(C2)N3c2nc(C)cc(C)c2C#N)cc1` (configuration not stated), the inhibition is reported as -5.82% (inactive). With `Cc1cc(N2CCCC2)nc(N2C3CCC2CC(O)(c2ccc(F)cc2)C3)n1` (configuration not stated) the inhibition was 0.78% (inactive). With `COc1ccc(NC(=O)C2CCN(c3cc(C)nc(-c4ccccc4)n3)CC2)cc1` the inhibition was 11.4% (inactive). For `Cc1cc(N2CCN(c3ccc(F)cc3)CC2)nc(-c2ccccc2)n1`, the inhibition was 4.82% (inactive). In the case of `O=C(Cc1c(O)c2ccccc2[nH]c1=O)NCc1ccc(F)cc1`, the inhibition is reported as -5.49% (inactive). In the case of `CCn1ccnc1CNC(=O)CC1C(=O)NCCN1CC(c1ccccc1)c1ccccc1` (configuration not stated), the inhibition is reported as 4.83% (inactive). In the case of `CCN(Cc1ccccc1)C(=O)COC(=O)Cn1cnc2ccccc21`, the inhibition is reported as 3.35% (inactive). With `S=C(NCCCn1ccnc1)Nc1ccc(Cl)cc1Cl` the inhibition was 5.11% (inactive). For `Clc1ccc(OCCn2ccnc2)c(Cl)c1`, the inhibition was -5.05% (inactive). In the case of `OC(Cn1ccnc1)c1ccc(Cl)cc1Cl` (configuration not stated), the inhibition is reported as -10.3% (inactive). With `Clc1ccc(OCCn2ccnc2)c(Br)c1` the inhibition was 1.12% (inactive). With `OCC[C@H]1C[C@H](O)[C@@H](O)[C@@]2(CCCCO2)O1` the inhibition was -8.14% (inactive). For `S=C(NCc1ccccc1Cl)Nc1ccccc1Cl`, the inhibition was 9.29% (inactive). With `COc1ccccc1-n1cc(C(=O)c2cc(Cl)ccc2O)cc(C#N)c1=O` the inhibition was 7.62% (inactive). For `CC(=O)OC(C(=O)NC1CCCCC1)c1ccc(C)cc1` (configuration not stated), the inhibition was -5.04% (inactive). With `CCCC(C)C(=O)OCC(=O)Nc1ccc(Br)cc1` (configuration not stated) the inhibition was 10.2% (inactive). For `COC(=O)c1ccc(NC(=O)CSCc2ccc(C)cc2)cc1`, the inhibition was 70.8% (inactive). With `Cc1ccc(NC(=O)CSCc2ccc(F)cc2)cc1` the inhibition was 76.7% (inactive). In the case of `COc1ccc(-n2c(-c3ccc(Cl)cc3)c[n+]3c2CCCCC3)cc1`, the inhibition is reported as -11.5% (inactive). In the case of `O=C(C1CCC(CNc2c(N3CCOCC3)c(=O)c2=O)CC1)N1CCN(c2ccccc2)CC1` (configuration not stated), the inhibition is reported as -8.11% (inactive). With `COc1ccc(CN2CCc3ccccc3C2)c(OC)c1` the inhibition was -5.76% (inactive). With `Cc1ccc(S(=O)(=O)N2CCN=C2c2ccccc2)cc1C` the inhibition was 0.57% (inactive). In the case of `COC(=O)c1cc(Br)c(=O)n(Cc2ccc(C(=O)O)cc2)c1`, the inhibition is reported as -9.26% (inactive). In the case of `NC(=O)c1ccc(C(F)(F)F)n(Cc2cccc(Cl)c2)c1=O`, the inhibition is reported as 17.3% (inactive). For `COC(=O)c1ccc(Cn2cc(C(F)(F)F)ccc2=O)cc1`, the inhibition was 2.66% (inactive). With `O=c1c([N+](=O)[O-])cccn1Cc1cccc(Cl)c1` the inhibition was -8.12% (inactive). For `CC(C)NC(=O)COC(=O)c1ccc(Oc2ccccc2)cc1`, the inhibition was -7% (inactive). For `c1ccc(-c2ccc(OCCCNC3CCCC3)cc2)cc1`, the inhibition was 11.4% (inactive).
